GDH-TPI counter-1: counter-screen for M. tuberculosis FBA inhibitors: GDH-TPI coupled enzymes | GDH-TPI coupled enzyme counterscreen, NADH absorbance | inhibition, % at 4.8 µM | 360,000 tested, 1.2% active | AID 588335; in the data active = inhibition above about 30%;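 also: 0% = DMSO wells and 100% = wells lacking the enzyme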
Y pestis TopoI: blocks Yersinia pestis topoisomerase I activity. Y. pestis Topo-I cleavage product accumulation, plate reader. activity, % at 10 µM. 360,000 tested, 0.064% active; in the data active = activity above about 50%, passing the limit was not always enough
PrPC TRFRET: inhibitors of human cell surface prion protein PrPC; 370,000 tested, 0.43% active; P04156; TR-FRET read-out; inhibition, % at 13.8 µM; in the data active = inhibition above about 24%; also: 0% = median of the test wells and 100% = reference compound wells
TcdB GH inh: TcdB glycohydrolase inhibition; P18177; TcdB glycohydrolase enzymatic assay, plate reader; inhibition, % at 9.99 µM; 350,000 tested, 0.24% active; AID 652162; in the data active = inhibition above about 10%
Mtb FBA inh: inhibitors of M. tuberculosis fructose-bisphosphate aldolase; P9WQA3; purified M. tuberculosis FBA, fluorescence read-out; inhibition, % at 1 µM; 360,000 tested, 2.3% active; AID 588726;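 also: 0% = vehicle and 100% = reference inhibitor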
Mtb FBA inh conf: Mtb FBA inhibition, confirmed. purified M. tuberculosis FBA, fluorescence read-out. AID 651616. 5,600 tested, 78% active. inhibition, % at 1 µM. shares compounds with Mtb FBA inh;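 also: 0% = vehicle wells and 100% = reference inhibitor wells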
GDH-TPI counter-2: counter-screen for M. tuberculosis FBA inhibitors: GDH-TPI coupled enzyme inhibition; GDH-TPI coupled enzyme counterscreen, fluorescence; 5,600 tested, 81% active; shares compounds with Mtb FBA inh; inhibition, % at 1 µM; in the data active = inhibition above about 10%
An asterisk follows results filed as active; . = not tested or not shown; + = active, no number. The list is not random: actives were taken first. Their share in the collection is about 3.2%. Rule as the data show it, unless noted: active = inhibition above about 27%; inactive = the rest.

SMILES	GDH-TPI counter-1	Y pestis TopoI	PrPC TRFRET	TcdB GH inh	Mtb FBA inh	Mtb FBA inh conf	GDH-TPI counter-2
COC(=O)C[C@H]1CC[C@H]2[C@@H](COc3ccc(NC(=O)c4cccc(Cl)c4)cc3C(=O)N2C)O1	.	.	.	-1	.	.	.
C[C@H](O)C#Cc1ccc([C@@H]2[C@@H](CO)N3CCCCN(C(=O)c4ccc5c(c4)OCO5)C[C@H]23)cc1	.	.	.	2	.	.	.
COc1ccc(-c2c(C)oc3c(CN4CCCCC4C)c(O)ccc3c2=O)cc1OC (stereo unspecified)	34*	-5	-4	-1	42*	-2	-6
CCOc1c2ccc(C(=O)NCc3ccc4c(c3)OCO4)cc2nn1CCOC	-6	-4	0	-1	49*	2	-5
FC(F)(F)c1nc2nncn2c2c1CCCCC2	12	1	1	.	35*	133*	117*
CCC(=O)N1C[C@@H](O)COC[C@@H]2O[C@H](CC(=O)N3CCCCC3)CC[C@H]21	.	.	.	1	.	.	.
CC(C)c1nn2c(N)c(/C=C3\C=Nc4ccccc43)c(=O)nc2s1	12	3	3	0	1	.	.
Cc1cc(=O)oc2c(C)c(OCC(=O)N3CCC(C(=O)O)CC3)ccc12	17	1	2	1	49*	18	15*
CN(C)C(=O)C[C@@H]1C=C[C@H](NC(=O)C2CC2)[C@H](CO)O1	.	.	.	0	.	.	.
Cc1cc(C)c2c(N=NN3CCCCC3)[nH]nc2n1	12	-2	4	1	2	.	.
C[C@H](CO)N1C[C@H](C)[C@H](CN(C)CC2CCCCC2)Oc2ccc(NC(=O)Cc3cn(C)c4ccccc34)cc2C1=O	.	.	.	0	.	.	.
Cc1noc(C)c1NC(=O)N(C)C[C@H]1Oc2c(NS(=O)(=O)c3ccccc3)cccc2C(=O)N([C@@H](C)CO)C[C@H]1C	.	.	.	-1	.	.	.
Brc1ccc(-c2nnc(-c3ccco3)o2)cc1	8	4	-7	.	60*	149*	145*
C[C@H]1CN([C@@H](C)CO)C(=O)c2cccc(NS(=O)(=O)c3ccc(Cl)cc3)c2O[C@@H]1CN(C)C(=O)NC1CCCCC1	.	.	.	0	.	.	.
CCOC(=O)Cn1c(C(F)(F)F)nc2nc(Cl)c(Cl)nc21	11	1	-8	12*	55*	102*	62*
CN(Cc1ccccc1)C(=O)COC(=O)c1ccc(Cl)cc1N	0	2	0	0	50*	101*	90*
Cc1ccc(N/N=C(\C#N)C(N)=S)c(C)c1	11	-3	-2	.	2	.	.
CCCNC(=O)N[C@H]1CC[C@H](CC(=O)NC2CCC2)O[C@H]1CO	.	.	.	-1	.	.	.
O=C(N=Nc1c(O)[nH]c2ccc(F)cc12)C1COc2ccccc2O1 (stereo unspecified)	14	8	5	0	38*	131*	104*
[O-][n+]1nc2ccccc2c2ccccc21	13	-2	-13	1	37*	88*	78*
CN1CCc2c(sc3nc(NCCO)n(-c4cccc(Cl)c4)c(=O)c23)C1	23	2	0	0	71*	109*	88*
CCNC(=O)[C@@H]1[C@@H](CO)[C@@H]2Cn3c(ccc(-c4cncnc4)c3=O)[C@@H]2N1Cc1ccc2c(c1)OCO2	.	.	.	2	.	.	.
O=C(C[C@@H]1C[C@H]2c3cc(NC(=O)C4CCC4)ccc3O[C@H]2[C@H](CO)O1)NCc1ccncc1	.	.	.	0	.	.	.
CCC(=O)N1C[C@H](C)[C@@H](OC)CN(C)C(=O)c2cc(NS(=O)(=O)CC)ccc2OC[C@H]1C	.	.	.	0	.	.	.
CNC[C@@H]1Oc2c(NC(=O)Nc3c(C)noc3C)cccc2C(=O)N([C@H](C)CO)C[C@@H]1C	.	.	.	-1	.	.	.
SMILES	GDH-TPI counter-1	Y pestis TopoI	PrPC TRFRET	TcdB GH inh	Mtb FBA inh	Mtb FBA inh conf	GDH-TPI counter-2
CCCCn1nc2cc(C(=O)NCC34CC5CC(CC(C5)C3)C4)ccc2c1OC	8	10	10	2	31*	57*	43*
O=C(O)C(Oc1ccc2c3c(c(=O)oc2c1)CCC3)c1ccccc1 (stereo unspecified)	22	6	-2	.	69*	3	-5
COc1ccc2[nH]c(C(=O)O)c(CCNC(C)=O)c2c1	14	6	9	.	49*	125*	106*
CN1CCN(C(=O)C[C@@H]2CC[C@@H]3[C@H](COC[C@@H](O)CN3C(=O)Nc3ccc(F)cc3)O2)CC1	.	.	.	0	.	.	.
N#Cc1cc(-c2ccccc2)c[nH]c1=O	12	-1	0	.	58*	94*	89*
Cc1cc(OC(C)C(=O)NCc2cccnc2)c2c(C)cc(=O)oc2c1 (stereo unspecified)	9	-3	2	2	108*	+	+
CC1(C)Oc2ccc3ccc(=O)oc3c2CC1O (stereo unspecified)	27	0	-3	0	78*	80*	69*
